From PubChem BioAssay (NCATS)
Results filed as inconclusive are left out. Unmarked numbers belong to inactive results. Calls of active or inactive are those of the source. Calls follow the shape of the dose curve; as a rule, active = well fitted inhibition curve with a large enough effect; inconclusive = small, poorly fitted or top-dose-only effect; inactive = flat fitted curve, though single readings scatter.

These compounds were tested on Zika virus NS2B-NS3 protease (assay: Primary screen GU AMC qHTS for Zika virus inhibitors (AID 1347154; also: nearly all actives have a fitted effect of over 70% in size;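 as to activity change, negative = inhibition: 0% = no-inhibitor control and -100% = no-enzyme control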)). Settings: Zika NS2B-NS3 unlinked protease, AMC fluorogenic substrate; series mostly up to 54.1 µM; activity change, negative = inhibition: at the top concentration.
Procedure, shortened: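 Unlinked Zika NS2B hydrophilic domain/NS3 protease domain noncovalent complex (25 nM final) in 10 mM Tris-HCl pH 8.0, 0.01% Tween 20, with AMC peptide substrate. Fluorescence (ex 340, em 450 nm) change over 15 min, room temperature; percent inhibition fitted to 4-parameter Hill equation.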
Potency is read from the fitted curve at half-maximal effect.

Row | Compound | activity change, negative = inhibition | Potency
1 | S=C(SSC(=S)N1CCCCC1)N1CCCCC1 | -5.68% | –
2 | Nc1ccc(Cl)cc1 | -3.17% [at 104 µM] | –
3 | CC(=O)OCC1=C(C(=O)O)N2C(=O)[C@@H](N)[C@@H]2SC1 | 8.58% | –
4 | C[C@@H]1CC[C@H]2[C@@H](C)C(=O)O[C@@H]3O[C@@]4(C)CC[C@H]1[C@]32OO4 | 12.5% | –
5 | C=C[C@@H]1CN2CCC1C[C@H]2[C@H](O)c1ccnc2ccccc12 (some centres undefined) | -5.26% | –
6 | C[C@](O)(COc1ccc(C#N)cc1)C(=O)Nc1ccc(C#N)c(C(F)(F)F)c1 | -6.15% | –
7 | C#CC1(O)CCC2C3CCC4=CC(=O)CCC4(C)C3CCC21C (centres undefined) | 1.46% | –
8 | CC(=O)O[C@@]12CO[C@H]1C[C@H](O)[C@@]1(C)C(=O)[C@H](O)C3=C(C)[C@@H](O)C[C@@](O)([C@@H](OC(=O)c4ccccc4)[C@@H]21)C3(C)C | 16.1% | –
9 | C=CC(=O)NCNC(=O)C=C | -0.251% [at 104 µM] | –
10 | O=C1CCC[C@@H]2[C@H]3CCCN4CCC[C@@H](CN12)[C@@H]34 | 1.98% | –
11 | CCOC(=O)c1cncn1[C@H](C)c1ccccc1 | 6.85% | –
12 | OCCCBr | -11.3% [at 104 µM] | –
13 | O=S(=O)(O)C(F)(F)C(F)(F)C(F)(F)C(F)(F)F | 1.57% [at 104 µM] | –
14 | O=[N+]([O-])/N=C1\NCCN1Cc1ccc(Cl)nc1 | -6.44% | –
15 | C[C@@H]1O[C@@H](O[C@@H]2C=C3CC[C@@H]4[C@@H](CC[C@]5(C)[C@H](c6ccc(=O)oc6)CC[C@@]45O)[C@@]3(C)CC2)[C@H](O)[C@H](O)[C@H]1O | 3.09% | –
16 | CC(=O)[O][Hg][c]1ccccc1 | 1.78% | –
17 | CC(C)NCC(O)c1ccc([N+](=O)[O-])cc1 (centres undefined) | -7.58% | –

Row | Compound | activity change, negative = inhibition | Potency
18 | CC[N+]1(CCOC(=O)C(O)(c2ccccc2)c2ccccc2)CCCCC1 | 3.74% | –
19 | CCC1(CCC(C)C)C(=O)NC(=O)NC1=O | 3.05% [at 104 µM] | –
20 | Cc1c(N)nc([C@H](CC(N)=O)NC[C@@H](N)C(N)=O)nc1C(=O)N[C@H](C(=O)N[C@@H](C)[C@H](O)[C@@H](C)C(=O)N[C@@H](C(=O)NCCc1nc(-c2nc(C(=O)NCCC[S+](C)C)cs2)cs1)[C@@H](C)O)C(O[C@H]1O[C@H](CO)[C@H](O)[C@@H](O)[C@@H]1O[C@H]1O[C@H](CO)[C@@H](O)[C@H](OC(N)=O)[C@H]1O)c1cnc[nH]1 (some centres undefined) | 5.2% | –
21 | COC[C@H]1OC(=O)c2coc3c2[C@@]1(C)C1=C(C3=O)[C@@H]2CC[C@H](O)[C@@]2(C)C[C@@H]1OC(C)=O | -1.69% | –
22 | C[C@]12COC(=O)C[C@@H]1CC[C@@H]1[C@H]2CC[C@@]2(C)[C@H]1CC[C@]2(C)O | -4.04% | –
23 | CC(O)=C(C#N)C(=O)Nc1cc(Br)ccc1Br | -9.8% | –
24 | C[C@H]1CCCC=CC2C[C@H](O)C[C@@H]2[C@H](O)C=CC(=O)O1 (some centres undefined) | 4.26% | –
25 | CC[C@H]1C=CC=CC[C@@H](C)[C@H](O)[C@@](C)(O)C(=O)[C@@H](C)[C@H](O)[C@@H](C)C(=O)[C@@H](C)[C@H](O)[C@@H](C)C=CC(=O)O[C@@H]2[C@@H](C)[C@H](CC1)O[C@]1(CC[C@H](C)[C@H](C[C@@H](C)O)O1)[C@H]2C | -5.25% | –
26 | CC[C@@]1(O)C(=O)OCc2c1cc1n(c2=O)Cc2cc3ccccc3nc2-1 | – | 2.12 µM (active)
27 | CC(=CCCC1=CCC(C2=CC(=O)OC2O)OC1O)CCC1=C(C)CCCC1(C)C (centres undefined) | -3.81% | –
28 | C#C[C@]1(O)C=C[C@@H]2[C@@H]3CCC4=CC(=O)CC[C@@H]4[C@H]3CC[C@@]21CC | 10.9% | –
29 | CCOP(=O)(NC(C)C)Oc1ccc(SC)c(C)c1 (centres undefined) | -1.24% [at 104 µM] | –
30 | c1cc2c(cc1[C@H]1OC[C@H]3[C@H]1CO[C@H]3c1ccc3c(c1)OCO3)OCO2 | 5.68% | –
31 | CC(C)Oc1cccc(NC(=O)c2ccccc2C(F)(F)F)c1 | -3.54% [at 104 µM] | –
32 | COC(C)(C)CCCC(C)C/C=C/C(C)=C/C(=O)OC(C)C (centres undefined) | -0.976% | –
33 | c1cc2ccc3cccc4ccc(c1)c2c34 | – | 17.3 µM (active)
34 | CC(C)(O)C=CC(=O)[C@](C)(O)[C@H]1[C@H](O)C[C@]2(C)[C@@H]3CC=C4[C@@H](C=C(O)C(=O)C4(C)C)[C@]3(C)C(=O)C[C@@]12C | 1.83% | –
